Compound activity as filed in PubChem BioAssay.
A selection: hits, their analogues and other compounds. The true share with any hit is near 2.3%.
CHT block: inhibits the human high affinity choline transporter; Q9GZV3; CHT-expressing cells, membrane potential dye, choline response; stronger effect = lower value; B-score at 10 µM; AID 488975; hit rate 0.86% among 310,000;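 active = B-score over 3 SD under the library average, and starting fluorescence ratio not unusually high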;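 also: choline stimulus applied at its EC90 after an EC20 pre-addition; B-score computed on integrated fluorescence ratio after choline addition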
Target sequence (Q9GZV3 whole entry, looked up): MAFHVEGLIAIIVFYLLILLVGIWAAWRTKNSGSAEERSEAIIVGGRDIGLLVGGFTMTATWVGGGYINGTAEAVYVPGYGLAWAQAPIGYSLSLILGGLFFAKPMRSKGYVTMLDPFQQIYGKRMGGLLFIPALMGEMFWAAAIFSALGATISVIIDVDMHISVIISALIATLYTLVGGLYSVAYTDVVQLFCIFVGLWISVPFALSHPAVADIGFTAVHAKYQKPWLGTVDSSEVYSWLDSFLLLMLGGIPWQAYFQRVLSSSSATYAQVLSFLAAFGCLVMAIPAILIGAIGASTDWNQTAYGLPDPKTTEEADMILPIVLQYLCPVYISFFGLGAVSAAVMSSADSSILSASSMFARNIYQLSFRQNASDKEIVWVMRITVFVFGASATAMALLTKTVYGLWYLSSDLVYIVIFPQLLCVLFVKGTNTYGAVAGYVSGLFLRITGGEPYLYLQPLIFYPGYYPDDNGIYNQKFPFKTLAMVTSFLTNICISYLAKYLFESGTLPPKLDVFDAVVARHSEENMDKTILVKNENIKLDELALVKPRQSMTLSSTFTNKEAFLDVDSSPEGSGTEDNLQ
CHT PAM: allosterically activates the human high affinity choline transporter; CHT-expressing cells, membrane potential dye, choline EC20; stronger effect = higher value; LV-AA mutant CHT in HEK293 cells; B-score at 10 µM; hit rate 0.49% among 310,000;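 active = initial fluorescence not abnormally high and integrated response B-score, plate-corrected, over 3 SD above library mean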
ANO1 activ: activators or potentiators of mouse TMEM16A chloride channel; HEK293 TMEM16A/YFP-H148Q/I152L, iodide quench fluorescence; stronger effect = lower value; B-score at 10 µM; hit rate 0.3% among 340,000; AID 623877;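 active = fluorescence-ratio B-score plate-corrected deviation score at least 3 library SD below zero, with starting fluorescence score within 5 deviations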;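 also: channel opened by trigger with iodide after compound preincubation; score built on the fluorescence ratio of max minus min over baseline; more negative score means more quench and so TMEM16A activation or potentiation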
ANO1 block: mouse TMEM16A channel inhibition, primary screen; Q8BHY3; HEK293 TMEM16A/YFP iodide influx fluorescence, ionomycin; normalized B-score (activity score, 25-100; higher = stronger inhibition) at 10 µM; hit rate 1.2% among 310,000; AID 588511;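 active = ratio plate-corrected score three or more library SD toward inhibition, starting fluorescence score within five deviations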;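 also: score derived from kinetic fluorescence span divided by baseline fluorescence per well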
TMEM16A reconf: reconfirmed blocker of mouse TMEM16A calcium-activated chloride channel; shares compounds with ANO1 block; HEK293 TMEM16A/YFP-H148Q, iodide quench fluorescence; ionomycin added to raise cell calcium; inhibition, % at 10 µM; hit rate 39% among 2,300; AID 652189;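 active = mean duplicate percent inhibition, scaled so buffer wells are 0 and the reference blocker 100, over three buffer SD above buffer mean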
HEK293 Ca mobil: counter-screen for TMEM16A inhibitors: effect on calcium mobilization. TMEM16A/YFP HEK293, Fluo4 calcium mobilization. hit rate 2% among 2,300. shares compounds with ANO1 block. calcium response (% of ionomycin), % at 10 µM;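 active = duplicate-averaged calcium signal over 20% of the ionomycin maximum, relative to buffer baseline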;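 also: each well's signal is peak minus trough fluorescence divided by its pre-addition baseline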
Parental YFP cnt: acts in parental YFP-HEK293 cells lacking TMEM16A, counter-screen; shares compounds with ANO1 block; iodide YFP quench, ionomycin; YFP ratio F(max-min)/F0 at 10 µM; 2,300 tested, under 10 active; AID 652233;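 active = yellow fluorescent protein signal ratio exceeding the buffer control mean by over 5 SD of those controls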;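 also: ratio is mean of duplicate wells from kinetic YFP trace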
ClC-1 rat inh: blocks the rat ClC-1 voltage-dependent chloride channel. ratio percent, % at 10 µM. AID 652236. CHO ClC-1-YFP, iodide influx fluorescence quench; iodide control reads 0, buffer control 100. shares compounds with ANO1 block. 2,300 tested, under 10 active;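 active = duplicate-mean ratio percent above the mean of iodide-only control wells, which defines zero, plus 5 of their SD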;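 also: higher percent means stronger block of ClC-1 iodide influx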
Numbers stand for hits; n = inactive; x = no result given; ! = not confirmed by another sample.

SMILES | CHT block | CHT PAM | ANO1 activ | ANO1 block | TMEM16A reconf | HEK293 Ca mobil | Parental YFP cnt | ClC-1 rat inh
CCN(CC)Cc1nc2c(c(=O)[nH]1)C(CC)(CC)Cc1ccccc1-2 | n | n | n | n | x | x | x | x
O=C(CCC1CCCCC1=O)c1ccccc1 (stereo not given) | n | n | n | n | x | x | x | x
CCC(C)N1C(=O)c2ccccc2C1C(=O)NC1CCCCCC1 (stereo not given) | n | n | n | 25 | n | n | n | n
CCN(CC)C(=O)CSc1nnc(COc2ccccc2)n1CC | n | n | n | 25 | n | n | n | n
O=[N+]([O-])c1ccccc1-c1ccc(/C=N/n2cnnc2)o1 | n | n | n | n | x | x | x | x
COc1ccc(N2CCN(C(=O)COC(=O)c3cccc(OC)c3O)CC2)cc1 | x | x | n | x | x | x | x | x
COc1cc2c(cc1OC)C(c1cc(Br)ccc1O)N(C(C)=O)CC2 (stereo not given) | n | n | n | n | x | x | x | x
CCC1COCCS(=O)(=O)N1Cc1ccccc1 (stereo not given) | n | n | n | n | x | x | x | x
COC(=O)Cc1nnc(NC(=O)C(C)C)s1 | n | n | n | 25 | n | n | n | n
CCn1c(=O)n(CC)c2cc(S(=O)(=O)N3CCC(c4ccccc4)CC3)ccc21 | n | n | n | 100 | n | n | n | n
CC(C)c1ccc(-c2cc(C(=O)N3CCOCC3)c3cc(Br)ccc3n2)cc1 | n | n | n | n | x | x | x | x
COCCn1c(SCc2csc(-c3ccccc3)n2)nc2ccccc21 | n | n | n | 100 | 24% | n | n | n
COc1ccccc1Oc1ccc(NC(=O)Cc2ccccc2)cc1 | n | n | n | n | x | x | x | x
CCCOC(=O)c1ccc(NC(=O)CSC2=Nc3ccccc3C3CC=NN23)cc1 (stereo not given) | n | n | n | 100 | n | n | n | n
O=C(O)C1(O)C[C@H](O)C(O)[C@@H](O)C1 (stereo not given in full) | n | n | n | n | x | x | x | x
CCc1nc2ccccc2c(=O)n1/N=C/c1ccc(OC)cc1 | n | n | n | n | x | x | x | x
O=C(COc1ccccc1)N=C1SC2CS(=O)(=O)CC2N1c1ccccc1F (stereo not given) | n | n | n | n | x | x | x | x
CNC(=S)N/N=C/c1ccccc1Cl | n | n | n | n | x | x | x | x
O=C(COC(=O)CCC(=O)c1ccc(F)cc1)NC1CCCCC1 | x | x | n | x | x | x | x | x
COC(=O)c1ccc(NC(=O)CCN2CCCCC2)cc1 | n | n | n | 25! | n | n | n | n
CCc1ccc(NSc2ccccc2[N+](=O)[O-])cc1 | n | n | n | 25 | n | n | n | n
O=C(Nc1ccnn1C1CCN(C/C=C/c2ccccc2)CC1)c1ccccc1Cl | n | n | n | n | x | x | x | x
CCN(CC)CCCCOc1ccccc1OC | n | n | n | 100 | n | n | n | n
Cc1cccc(C)c1NC(=O)CNC(=O)c1ccc2c(c1)NC(=O)CS2 | x | x | n | x | x | x | x | x
O=C(COc1ccc(Br)cc1)c1ccc2c(c1)CCCC2 | n | n | n | 25 | n | n | n | n
SMILES | CHT block | CHT PAM | ANO1 activ | ANO1 block | TMEM16A reconf | HEK293 Ca mobil | Parental YFP cnt | ClC-1 rat inh
CCN(CC)CCNC(=O)C(=O)Nc1ccc2c(c1)N(S(=O)(=O)c1cccs1)CCC2 | n | n | n | n | x | x | x | x
CCN(CC)CCNC(=O)c1cc2c(=O)n(C)c3ccccc3c2n1C | n | n | n | n | x | x | x | x
Cc1ccc(-c2csc3ncnc(N4CCN(Cc5ccccc5)CC4)c23)cc1 | n | n | n | n | x | x | x | x
COc1ccc(N2CC(O)=C(c3n(C)c4ccccc4[n+]3C)C2=N)cc1 | n | n | n | 25 | n | n | n | n
O=C(Nc1ccc(S(=O)(=O)N2CCCC2)cc1)c1ccc(OCC2CCCO2)cc1 (stereo not given) | n | n | n | 25 | 20.0% | n | n | n
CCOC(=O)C1(CCc2ccccc2)CCN(Cc2ccn[nH]2)CC1 | n | n | n | n | x | x | x | x
CCOC(=O)c1sc(N2C(=O)C(O)=C(C(=O)c3ccco3)C2c2cccc(Cl)c2)nc1C (stereo not given) | n | n | n | 25 | n | n | n | n
COc1ccc(CCNC(=O)CCOc2ccc(C(C)(C)C)cc2)cc1OC | n | n | n | n | x | x | x | x
Cc1cccn2cc(-c3ccccc3)nc12 | n | n | n | n | x | x | x | x
Cc1cc(C)c(NC(=O)CN2CCN(C)CC2)c(C)c1 | n | n | n | n | x | x | x | x
O=C(CCC(=O)OCC(=O)c1ccc(F)cc1)NC1CCCCC1 | n | n | n | 25 | n | n | n | n
O=S(=O)(Nc1cc(S(=O)(=O)N2CCOCC2)ccc1N1CCOCC1)c1ccc2c(c1)OCCO2 | n | n | n | n | x | x | x | x
CC1CCN(S(=O)(=O)c2ccc(NC(=O)CCN3C(=O)C4CC=CCC4C3=O)cc2)CC1 (stereo not given) | x | x | n | x | x | x | x | x
CN1/C(=C\C(=O)COC(=O)c2ccc(O)c(O)c2)C(C)(C)c2ccccc21 | n | n | x | 100 | 70% | n | n | n
Cc1ccc(C)c(OCC(=O)Nc2nc3ccc([N+](=O)[O-])cc3s2)c1C | n | n | n | 100 | n | n | n | n
CNC(=O)COc1coc(CN2CCN(c3ccccc3F)CC2)cc1=O | n | n | n | n | x | x | x | x
C=CCOc1ccc(/C=C2\SC(=S)N(NS(=O)(=O)c3ccc(C)cc3)C2=O)cc1 | n | n | n | 100 | 72% | n | n | n
CCOc1cc(C(=S)N2CCOCC2)ccc1OC(=O)c1ccccc1 | n | n | n | n | x | x | x | x
CCOC(=O)c1ccccc1NC(=O)c1nc2nccc(C)n2n1 | n | n | n | 25 | n | n | n | n
CCN1CCN(C(c2cc3cccc(C)c3[nH]c2=O)c2nnnn2Cc2ccccc2)CC1 (stereo not given) | n | n | n | 25 | n | n | n | n
Cc1nn(-c2ccccc2)c(C)c1/C=N\N1CCN(c2ccc(Cl)cc2)CC1 | n | n | n | 25 | n | n | n | n
CCN(CCCNC(=O)c1c(C)cc(=O)oc1C)c1ccccc1 | n | n | n | 25 | n | n | n | n
O=C(Nc1nnc(-c2cccs2)o1)c1cccc(C(F)(F)F)c1 | n | n | n | 25 | n | 26% | n | n
O=C(CSc1nc2ccc([N+](=O)[O-])cc2[nH]1)NC1CCCCC1 | n | n | n | 25 | n | n | n | n
CCOc1ccc(Nc2nc(NCCN3CCOCC3)nc(OC)n2)cc1 | n | n | n | 100 | n | n | n | n
CC1CCCC(C)N1CCCNC(=O)CN1C(=O)COc2ccc(S(=O)(=O)N3CCOCC3)cc21 (stereo not given) | n | n | n | n | x | x | x | x
